PubChem BioAssay (NCI)
The panel holds about 83,000 compounds, 20% with a hit somewhere; the sample as a whole holds those more often.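 Growth was measured after 48 h exposure to one concentration of compound in 96-well plates. Values under 10 count as active.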 Values without a mark were called inactive. Calls of active or inactive are those of the source.

Key:
Experiment in all cases: NCI-60 one-dose screen, 48 h (100 = growth as untreated, 0 = no growth, -100 = all killed)
Conditions in all cases: 10 µM unless noted
[1] = test system: SK-MEL-2 melanoma
[2] = test system: EKVX NSCLC
[3] = test system: UO-31 renal
[4] = test system: TK-10 renal
[5] = test system: ACHN renal
[6] = test system: CAKI-1 renal
[7] = test system: A498 renal
[8] = test system: MOLT-4 leukemia
[9] = test system: SR leukemia
[10] = test system: RPMI-8226 leukemia
[11] = test system: OVCAR-8 ovarian
[12] = test system: OVCAR-5 ovarian
[13] = test system: OVCAR-4 ovarian
[14] = test system: SK-OV-3 ovarian
[15] = test system: IGROV1 ovarian
[16] = test system: OVCAR-3 ovarian
[17] = test system: HS 578T breast
[18] = test system: NCI/ADR-RES ovarian
[19] = test system: CCRF-CEM leukemia

SMILES	growth [1]	growth [2]	growth [3]	growth [4]	growth [5]	growth [6]	growth [7]	growth [8]	growth [9]	growth [10]	growth [11]	growth [12]	growth [13]	growth [14]	growth [15]	growth [16]	growth [17]	growth [18]	growth [19]
Cc1ccc(NC(=O)[C@]23CCC(C)(C)CC2C2=CCC4[C@@]5(C)C[C@@H](O)[C@H](O)[C@@](C)(CO)C5CC[C@@]4(C)[C@]2(C)CC3)cc1 (stereo partly specified)	34.1%	24.4%	25.4%	48%	23.7%	29.2%	-1.05% (active)	0.258% (active)	-11.8% (active)	-29.1% (active)	44.9%	6.37% (active)	38.7%	28.4%	54.3%	41.2%	32.4%	31.4%	–
CC(C)CSc1nc(NCCc2c[nH]c3ccccc23)c(C#N)c(-c2ccc(F)cc2)n1	78.9%	45.9%	70.3%	92.4%	59.6%	49.2%	92.8%	27.9%	3.42% (active)	31.5%	59.5%	101%	72.8%	57.9%	78.3%	76.9%	39.6%	39.9%	–
O=C(COc1ccc(NC(=O)Nc2ccc(Cl)cc2)cc1)N/N=C/c1ccccc1	-84.3% (active)	-58.5% (active)	-14% (active)	-77.9% (active)	-77.4% (active)	-89.6% (active)	-94.3% (active)	9.72% (active)	6.18% (active)	-23.5% (active)	-49% (active)	-9.58% (active)	-51.9% (active)	-60.2% (active)	-57.3% (active)	-76.9% (active)	-36.9% (active)	-10.9% (active)	-13.7% (active)
CN(C)c1ccnc(CNCCSC2(c3ccc(C(F)(F)F)cc3)c3ccccc3C=Cc3ccccc32)c1	-41.1% (active)	-23.9% (active)	17.6%	12.4%	13.2%	6.81% (active)	21.6%	16.1%	-53% (active)	-48.9% (active)	-77.2% (active)	1.89% (active)	13%	8.64% (active)	9.31% (active)	-40.5% (active)	-18% (active)	-73.6% (active)	0.384% (active)
CC(C)Sc1nc(NCCc2c[nH]c3ccccc23)c(C#N)c(-c2ccccc2)n1	68.7%	18%	32.1%	67.4%	33%	34.3%	23.4%	5.18% (active)	-17.2% (active)	7.27% (active)	38%	68.7%	53.6%	70.2%	87.8%	44.4%	8.79% (active)	15.1%	8.66% (active)
CCCSc1nc(NCCc2c[nH]c3ccccc23)c(C#N)c(-c2ccccc2)n1	75%	35.7%	64.5%	107%	78.2%	57.1%	82.5%	44.7%	8.87% (active)	44.5%	82.1%	91.8%	82.1%	91%	100%	100%	66.8%	69%	40.4%
COc1ccc(C2(SCCNCc3cc(N(C)C)ccn3)c3ccccc3C=Cc3ccccc32)cc1	-34.9% (active)	15.8%	33.7%	50.3%	37.7%	26.5%	65.9%	8.17% (active)	-28.5% (active)	-22.8% (active)	9.18% (active)	9.62% (active)	43.7%	36.5%	40.8%	14.6%	-3.79% (active)	-47.9% (active)	8.49% (active)
CCN(CC)c1ccnc(CNCCSC(c2ccccc2)(c2ccccc2)c2ccc(OC)cc2)c1	-35.8% (active)	-8.82% (active)	8.36% (active)	1.59% (active)	12.2%	0.0931% (active)	-84.5% (active)	12.9%	-49.4% (active)	-55.9% (active)	-78.6% (active)	-11.9% (active)	14.1%	-8.81% (active)	-2.91% (active)	-43% (active)	-33.2% (active)	-64.5% (active)	-3.59% (active)
CN(C)c1ccnc(NCCCSC(c2ccccc2)(c2ccccc2)c2ccccc2)c1	43%	35.5%	28.9%	74.4%	53.3%	30.8%	89.6%	-8.29% (active)	-55.5% (active)	-58.9% (active)	59.4%	84.5%	33.4%	63%	50.5%	49.6%	59.9%	40.4%	-26.3% (active)
CC1(C)CC[C@]2(C(=O)Nc3ccccc3)CC[C@]3(C)C(=CCC4[C@@]5(C)C[C@@H](O)[C@H](O)[C@@](C)(CO)C5CC[C@]43C)C2C1 (stereo partly specified)	59.8%	52.9%	47.3%	86.7%	59.9%	44.1%	56.9%	5.99% (active)	15.2%	9.08% (active)	62.7%	86.2%	58.9%	65.5%	79%	73.4%	62.8%	61.4%	30.4%
CC1(C)CC[C@]2(C(=O)Nc3ccc(F)cc3)CC[C@]3(C)C(=CCC4[C@@]5(C)C[C@@H](O)[C@H](O)[C@@](C)(CO)C5CC[C@]43C)C2C1 (stereo partly specified)	45.9%	32.3%	29.8%	58.6%	31.3%	42.7%	29.8%	5% (active)	1.68% (active)	0.573% (active)	48.1%	32.6%	49.4%	24.8%	63.5%	58%	45.5%	43%	18.2%
CCCSc1nc(NCCc2c[nH]c3ccccc23)c(C#N)c(-c2ccc(OC)cc2)n1	75.5%	32.5%	41.8%	82.9%	64.9%	51%	61.4%	26.1%	4.81% (active)	23.9%	67.9%	82.1%	61.2%	90.6%	91.2%	82.3%	42.9%	47.9%	25.7%
